This note sets out measurements from PubChem BioAssay (NCATS).

Molecules are shown by their SMILES. Records with an inconclusive call do not appear. Calls of active or inactive are those of the source. Unless noted, calls follow the shape of the dose curve; as a rule, active = well fitted curve in the direction sought with a large enough effect; inconclusive = small, poorly fitted or top-dose-only effect, or another doubt; inactive = no such curve, though single readings can be large; an effect the other way counts as inactive or inconclusive.

Experiment [1] deals with Lysosomal acid glucosylceramidase (Homo sapiens) (UniProt P04062). Description: Glucocerebrosidase-p2 (AID 348; in the data active = potency below about 10 µM; also: potency is read from the fitted curve at half-maximal effect). Conditions: purified GBA, blue fluorogenic substrate, 40 min. The method in brief: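 Normal human glucocerebrosidase (0.2 nM) with blue fluorogenic substrate (80 uM final) in citrate/phosphate pH 5.9 with 10mM sodium taurocholate, 0.01% tween-20; 40 min RT, NaOH/glycine stop; fluorescence Ex 365/Em 440; AC50 from a titration from 0.6 nM upwards.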

Experiment [2] in a line: AP1 Signaling Pathway (AID 357; active = well fitted curve in either direction with a large enough effect, not every such curve was filed as active;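 also: ME-180 reporter cells stimulated with EGF at its EC50 level; % is scaled to controls: 0 for no effect and ±100 for the full control effect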). Conditions: ME-180 AP-1-bla reporter, EGF-induced, beta-lactamase ratio, 5 h; at 7.69 µM (top of the series) unless noted. In outline:
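Titration-series screen for positive or negative modulators of EC50 EGF-induced signaling in ME-180 cells carrying an AP-1-driven beta-lactamase reporter. After 5 hours at 37 degrees Celsius, CCF4 460nm/530nm emission ratio gave %Activity; AC50 values derived.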

Experiment [3] concerns the target Cytochrome P450 1A2 (Homo sapiens) (UniProt P05177). Put plainly: p450-cyp1a2 (AID 410; calls by dose curve; also: potency is read from the fitted curve at half-maximal effect). Conditions: recombinant CYP1A2, luciferin-ME demethylation, luminescence; series mostly up to 57 µM. In outline: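 Read-out is luminescence from luciferin produced by CYP1A2 demethylation of Luciferin-ME (100uM, at Km). Detection reagent stopped the 60 min NADPH-dependent reaction; signals were normalized to 57 uM furafylline.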

Experiment [4] in a line: Stat Signaling Pathway (AID 446; active = well fitted curve in either direction with a large enough effect, not every such curve was filed as active;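 also: ME-180 cervical cancer cells given 40 pM IL-6 alongside compound; SIE-controlled beta-lactamase reporter measured as 460/530 nm FRET emission ratio; % is scaled to controls: 0 for no effect and ±100 for the full control effect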). Particulars: ME-180 (cervical carcinoma) SIE beta-lactamase reporter, IL-6 stimulated, 5 h; at 7.69 µM (top of the series) unless noted. In outline: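 Normalization used AC90 stimulation (300 pM IL-6) and AC90 inhibition (125 nM pan-JAK inhibitor at 40 pM IL-6). The underlying signal is SIE-driven beta-lactamase in ME-180 cells after 5 h IL-6 exposure with compound.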

Experiment [5] concerns the target Glucocorticoid receptor (Homo sapiens) (UniProt P04150). Description: GR-GFP Redistribution (AID 450;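 active = compounds whose dose series gives a full or clear partial fitted curve of increased nuclear translocation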; also: potency is read from the fitted curve at half-maximal effect). Conditions: U2OS GR-GFP nuclear translocation, laser cytometry, 2 h.
The target is the same in experiment [6]. Description: GR-EFC Redistribution (AID 451; calls by dose curve; also: potency is read from the fitted curve at half-maximal effect). Conditions: CHO-K1 GR-EFC translocation, beta-gal luminescence, 2 h. The method in brief:
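CHO-K1 cells expressing nuclear EA and GR-ED fragments of b-gal; compounds titrated up to 46 uM final, 2 h at 37 C. GR nuclear translocation read as complemented b-gal luminescence after 1 h RT detection.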

In experiment [7] the target is Mitogen-activated protein kinase 10 (Mus musculus) (UniProt Q61831). Description: JNK3 AlphaScreen Assay (AID 530; active = well fitted curve in either direction with a large enough effect, not every such curve was filed as active;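 also: kinase came from lysate of stimulated human HepG2 cells; signal reports phosphorylation of biotinylated GST-cJun 1-79 at Ser73 with 10 µM ATP; % is scaled to controls: 0 for no effect and ±100 for the full control effect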). Particulars: JNK3 lysate, c-Jun phosphorylation; series mostly up to 57.1 µM. The method in brief: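 HepG2 lysate (IL-1b/TNFa pre-activated) + biotin-GST-cJun 1-79 + anti-pSer73 cJun; cpd titration, 15 min RT; ATP 10 uM start; Tris pH 7.6, MgCl2, DTT, vanadate; beads in EDTA buffer; AlphaScreen.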
(Bead proximity is the source of the signal in Alpha formats.)

For experiment [8], the target named is Cytochrome P450 3A4 (Homo sapiens) (UniProt P08684). Description: qHTS Assay for Inhibitors and Substrates of Cytochrome P450 3A4 (AID 884). Also: potency is read from the fitted curve at half-maximal effect; nearly all actives have a fitted effect of over 50% in size. Particulars: recombinant CYP3A4, Luciferin-PPXE luminescence; series mostly up to 57.1 µM. In outline: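 Luminescent readout of luciferin produced by CYP3A4 (20 nM) dealkylation of Luciferin-PPXE, 25 uM (its KM). NADPH-driven reaction ran 60 min at RT after 10 min compound preincubation; data scaled to 57 uM ketoconazole as 100% inhibition.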
For orientation: qHTS replaces the single test concentration by a dilution series.

For experiment [9] the target is unchanged. Put plainly: qHTS Assay for Activators of Cytochrome P450 3A4 (AID 885). Also: nearly all actives have a fitted effect of over 65% in size. Particulars: recombinant CYP3A4, Luciferin-PPXE luminescence, 60 min; series mostly up to 57.1 µM. In outline: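 Human CYP3A4 dealkylates Luciferin-PPXE to luciferin, which luciferase detection converts to light. Substrate was at its KM (25uM), buffer 200mM KPO4, reaction 60 min at RT.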

Experiment [10] can be described thus: Confirmation and Secondary Assay for Modulators of Hemoglobin Beta Chain Splicing at IVS2 654 locus (AID 910).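 Also: HeLa cells stably carrying EGFP split by mutant beta-globin IVS2-654 intron; % of control where 0% means no effect.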 Particulars: HeLa EGFP-654 splicing reporter, GFP fluorescence, 48 h; series mostly up to 38.3 µM. In outline:
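HeLa cells stably expressing EGFP interrupted by β-globin IVS2-654 intron, seeded overnight in Opti-MEM/2% FCS, then treated 2 days at 37 °C. Restored splicing read as total peak GFP intensity per well by laser scanning cytometry (488 nm excitation, 500–520 nm emission); 500 nM antisense PNA as control.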

A short description of experiment [11]: Confirmation and Secondary Assay for Modulators of Hemoglobin Beta Chain Splicing at IVS2 705 locus (AID 930).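 Also: HeLa cells stably expressing the EGFP-705 splicing reporter; GFP fluorescence per well restored by corrected splicing of the IVS2-705 intron in EGFP; % of control where 0% means no effect.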 Particulars: HeLa EGFP-705 splicing reporter, GFP fluorescence, 48 h; series mostly up to 38.3 µM. The method in brief:
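First, HeLa EGFP-705 cells are seeded at 500/well in Optimem with 2% FCS and left overnight. Next, compound or DMSO is added for 2 days. Finally wells are laser-scanned and total peak GFP intensity scored.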

A short description of experiment [12]: qHTS Assay for Lipid Storage Modulators (AID 1519; calls by dose curve). Conditions: Drosophila S3 cells, BODIPY lipid droplet/cell ratio, laser cytometry, cells loaded with oleic acid; for activity change, negative = inhibition: at 57.5 µM (top of the series). In outline: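 Cells seeded at 5,000 per well were treated with compounds over a concentration series and loaded with oleic acid (400 uM, as added). Lipid droplet fluorescence (488 nm excitation, 500-530 nm channel) was read by laser-scanning cytometry and normalized to 20 uM Triacsin C.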

The target of experiment [13] is Ubiquitin carboxyl-terminal hydrolase 1 (Homo sapiens) (UniProt O94782). Put plainly: Inhibitors of USP1/UAF1: Pilot qHTS (AID 504865).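 Also: rhodamine fluorescence freed from ubiquitin-rhodamine substrate followed over time; top concentration of the series differs between compounds; % is scaled to controls: 0 for no effect and ±100 for the full control effect; nearly all actives have a fitted effect of over 35% in size.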 Particulars: purified USP1/UAF1, Ub-rhodamine cleavage fluorescence; series mostly up to 54.9 µM. The method in brief: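 1nM USP1/UAF1 + cpd, 15 min RT; start w/ Ub-Rho 150nM final; kinetic FL 480/540 nm, 6 reads q60 s. Buffer 50mM HEPES pH 7.8, 0.5mM EDTA, 1mM TCEP, 0.01% Tween-20, 0.1 mg/ml BSA.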

Experiment [14] is described as follows: Primary qHTS for small molecule stabilizers of the endoplasmic reticulum resident proteome: Secreted ER Calcium Modulated Protein (SERCaMP) assay (AID 1508630). Also: % is scaled to controls: 0 for no effect and ±100 for the full control effect. Conditions: SH-SY5Y GLuc-SERCaMP (Gaussia luciferase released on ER calcium loss) secretion, thapsigargin, luminescence; series mostly up to 38.4 µM. The method in brief:
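The SH-SY5Y reporter protocol was run at 3 concentrations up to 38.3 uM (primary) or 11 concentrations (follow-up): 16 h compound, 100 nM thapsigargin for 4 h, then extracellular luciferase luminescence.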

Experiment [15] has as its target 3',5'-cyclic-AMP phosphodiesterase 4B (Homo sapiens) (UniProt Q07343). Description: qHTS Assay for Inhibitors of PDE-IV (AID 607; active = well fitted activation curve with a large enough effect in the main read-out, with a control signal flat, not every such curve was filed as active; also: % of control where 0% means no effect). Particulars: HEK293 ACTOne CNG channel cells, membrane potential fluorescence; series mostly up to 22.9 µM. The method in brief: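 HEK293 ACTOne cells with CNG channel (1000/well), endogenous PDE4; membrane potential dye, compounds up to 22.9 uM final. Fluorescence Ex 535/Em 590; RO 20-1724 (100 uM final) as reference.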

Experiment [16] addresses Cytochrome P450 2C9 (Homo sapiens) (UniProt P11712). Put plainly: qHTS Assay for Inhibitors and Substrates of Cytochrome P450 2C9 (AID 883). Also: nearly all actives have a fitted effect of over 60% in size. Also: potency is read from the fitted curve at half-maximal effect. Conditions: recombinant CYP2C9, luciferin-H luminescence, 60 min; series mostly up to 57.1 µM. The method in brief:
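Human CYP2C9 (10nM) with Luciferin-H at 100uM (its KM) in 25mM KPO4; compound preincubated 10 min at 37C, then NADPH regeneration for 60 min at 37C. Luciferin read by luminescence after detection reagent; normalized to 57uM sulphaphenazole as full inhibition.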

A short description of experiment [17]: NFAT Signaling Pathway (AID 444; active = well fitted curve in either direction with a large enough effect, not every such curve was filed as active). Particulars: Jurkat NFAT-bla M1, carbachol, beta-lactamase ratio, 5 h; at 7.69 µM (top of the series) unless noted. In outline:
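Jurkat cells with NFAT-driven β-lactamase reporter and co-expressed M1 receptor, stimulated with carbachol (final 1 uM, ~EC50), compound titration, 5 h at 37 °C. CCF4 loaded 1 h at RT; 460/530 nm ratio gave %activity and AC50.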

Where [18] appears, read: measured here: cell count channel max response.
Setting [19] is: measured here: lipid channel max response.

Chain of Cytochrome P450 1A2 (Homo sapiens) (P05177 whole entry, looked up): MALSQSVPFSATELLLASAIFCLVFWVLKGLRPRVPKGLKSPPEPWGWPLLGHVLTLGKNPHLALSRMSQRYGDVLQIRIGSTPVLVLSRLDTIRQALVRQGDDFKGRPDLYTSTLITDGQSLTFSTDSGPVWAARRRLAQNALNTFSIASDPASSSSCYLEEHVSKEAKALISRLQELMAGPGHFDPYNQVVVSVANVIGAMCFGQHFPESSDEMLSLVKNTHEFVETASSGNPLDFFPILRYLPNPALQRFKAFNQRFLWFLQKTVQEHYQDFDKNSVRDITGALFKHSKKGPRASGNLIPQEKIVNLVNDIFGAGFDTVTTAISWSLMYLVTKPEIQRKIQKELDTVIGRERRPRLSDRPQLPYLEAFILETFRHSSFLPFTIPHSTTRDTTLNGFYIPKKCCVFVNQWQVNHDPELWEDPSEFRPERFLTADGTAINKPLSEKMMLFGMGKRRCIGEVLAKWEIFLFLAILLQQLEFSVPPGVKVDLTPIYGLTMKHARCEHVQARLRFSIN
Chain of 3',5'-cyclic-AMP phosphodiesterase 4B (Homo sapiens) (Q07343 whole entry, looked up): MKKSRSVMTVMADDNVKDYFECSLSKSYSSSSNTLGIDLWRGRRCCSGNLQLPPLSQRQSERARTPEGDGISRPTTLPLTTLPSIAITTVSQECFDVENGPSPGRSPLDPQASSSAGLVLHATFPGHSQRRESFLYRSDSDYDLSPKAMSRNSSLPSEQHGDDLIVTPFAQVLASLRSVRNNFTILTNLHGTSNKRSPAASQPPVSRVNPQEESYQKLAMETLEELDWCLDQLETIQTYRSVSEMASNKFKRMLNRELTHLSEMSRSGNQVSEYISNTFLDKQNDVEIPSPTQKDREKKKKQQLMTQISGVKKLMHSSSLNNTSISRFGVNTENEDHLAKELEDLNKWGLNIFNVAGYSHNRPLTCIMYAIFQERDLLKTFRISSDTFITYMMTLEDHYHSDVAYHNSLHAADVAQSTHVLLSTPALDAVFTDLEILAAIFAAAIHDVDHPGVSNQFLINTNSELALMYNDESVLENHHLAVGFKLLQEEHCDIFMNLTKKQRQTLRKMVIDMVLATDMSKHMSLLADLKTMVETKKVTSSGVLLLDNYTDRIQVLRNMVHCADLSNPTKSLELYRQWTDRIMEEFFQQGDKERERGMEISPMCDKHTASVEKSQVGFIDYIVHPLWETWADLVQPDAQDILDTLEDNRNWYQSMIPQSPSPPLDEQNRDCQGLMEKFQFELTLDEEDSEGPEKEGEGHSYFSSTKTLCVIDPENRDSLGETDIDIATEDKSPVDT
Chain of Lysosomal acid glucosylceramidase (Homo sapiens) (P04062 whole entry, looked up): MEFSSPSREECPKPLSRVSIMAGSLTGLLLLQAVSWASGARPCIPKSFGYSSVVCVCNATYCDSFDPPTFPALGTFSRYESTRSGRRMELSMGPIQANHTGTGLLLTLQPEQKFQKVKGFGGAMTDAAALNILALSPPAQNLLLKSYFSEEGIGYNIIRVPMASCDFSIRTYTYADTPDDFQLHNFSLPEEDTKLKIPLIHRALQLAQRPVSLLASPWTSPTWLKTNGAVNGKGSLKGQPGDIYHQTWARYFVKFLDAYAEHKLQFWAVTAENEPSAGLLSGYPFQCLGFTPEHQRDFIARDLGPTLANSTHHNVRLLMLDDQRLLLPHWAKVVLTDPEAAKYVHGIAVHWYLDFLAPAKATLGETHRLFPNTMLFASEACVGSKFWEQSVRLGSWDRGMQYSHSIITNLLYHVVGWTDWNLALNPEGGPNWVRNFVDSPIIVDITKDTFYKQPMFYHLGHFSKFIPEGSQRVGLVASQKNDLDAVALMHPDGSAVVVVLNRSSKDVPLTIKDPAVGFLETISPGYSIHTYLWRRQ
Chain of Glucocorticoid receptor (Homo sapiens) (P04150 whole entry, looked up): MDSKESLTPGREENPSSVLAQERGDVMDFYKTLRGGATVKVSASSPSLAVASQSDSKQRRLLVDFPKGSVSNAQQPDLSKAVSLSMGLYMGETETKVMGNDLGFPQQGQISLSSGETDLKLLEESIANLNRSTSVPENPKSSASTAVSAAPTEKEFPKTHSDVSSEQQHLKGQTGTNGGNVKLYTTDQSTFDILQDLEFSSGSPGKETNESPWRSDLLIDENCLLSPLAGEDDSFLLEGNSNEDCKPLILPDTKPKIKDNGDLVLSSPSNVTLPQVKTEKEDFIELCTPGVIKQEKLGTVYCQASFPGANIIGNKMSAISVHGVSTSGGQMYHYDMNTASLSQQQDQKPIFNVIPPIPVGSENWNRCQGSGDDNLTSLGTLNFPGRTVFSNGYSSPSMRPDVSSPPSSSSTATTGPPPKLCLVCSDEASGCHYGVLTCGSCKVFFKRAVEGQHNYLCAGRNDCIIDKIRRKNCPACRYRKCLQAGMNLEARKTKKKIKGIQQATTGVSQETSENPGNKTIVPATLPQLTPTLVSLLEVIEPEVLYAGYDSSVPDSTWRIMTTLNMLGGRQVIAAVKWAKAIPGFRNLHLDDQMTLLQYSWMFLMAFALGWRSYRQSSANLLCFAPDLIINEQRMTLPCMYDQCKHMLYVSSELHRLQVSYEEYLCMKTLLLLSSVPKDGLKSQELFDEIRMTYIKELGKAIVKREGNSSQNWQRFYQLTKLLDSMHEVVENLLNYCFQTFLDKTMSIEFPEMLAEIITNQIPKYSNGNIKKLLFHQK
Chain of Cytochrome P450 3A4 (Homo sapiens) (P08684 whole entry, looked up): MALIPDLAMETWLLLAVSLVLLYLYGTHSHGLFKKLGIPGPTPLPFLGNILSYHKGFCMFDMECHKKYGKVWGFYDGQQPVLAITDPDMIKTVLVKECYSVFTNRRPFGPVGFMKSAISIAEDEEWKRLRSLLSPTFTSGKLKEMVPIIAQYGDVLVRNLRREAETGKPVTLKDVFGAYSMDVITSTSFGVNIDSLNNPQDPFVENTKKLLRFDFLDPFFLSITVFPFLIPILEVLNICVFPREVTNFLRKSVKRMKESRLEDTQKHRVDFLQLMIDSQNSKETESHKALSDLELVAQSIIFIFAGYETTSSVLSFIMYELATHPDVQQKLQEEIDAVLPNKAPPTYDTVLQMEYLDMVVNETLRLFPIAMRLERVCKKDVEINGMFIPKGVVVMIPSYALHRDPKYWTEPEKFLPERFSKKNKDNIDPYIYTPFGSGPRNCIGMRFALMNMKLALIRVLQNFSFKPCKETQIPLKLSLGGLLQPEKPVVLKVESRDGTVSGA
Chain of Cytochrome P450 2C9 (Homo sapiens) (P11712 whole entry, looked up): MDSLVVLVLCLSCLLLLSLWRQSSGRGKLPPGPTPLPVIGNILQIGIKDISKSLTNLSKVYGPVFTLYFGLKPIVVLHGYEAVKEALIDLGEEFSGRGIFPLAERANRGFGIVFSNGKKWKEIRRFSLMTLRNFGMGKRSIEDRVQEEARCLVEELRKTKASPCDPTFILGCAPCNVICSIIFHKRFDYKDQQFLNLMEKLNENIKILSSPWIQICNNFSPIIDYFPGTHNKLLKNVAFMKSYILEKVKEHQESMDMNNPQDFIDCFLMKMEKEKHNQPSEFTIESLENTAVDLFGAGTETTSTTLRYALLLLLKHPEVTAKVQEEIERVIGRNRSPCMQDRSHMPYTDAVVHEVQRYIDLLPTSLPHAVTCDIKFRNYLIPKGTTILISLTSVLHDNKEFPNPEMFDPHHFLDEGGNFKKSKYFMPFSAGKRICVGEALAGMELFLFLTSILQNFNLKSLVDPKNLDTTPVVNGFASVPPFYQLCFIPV
Chain of Ubiquitin carboxyl-terminal hydrolase 1 (Homo sapiens) (O94782 whole entry, looked up): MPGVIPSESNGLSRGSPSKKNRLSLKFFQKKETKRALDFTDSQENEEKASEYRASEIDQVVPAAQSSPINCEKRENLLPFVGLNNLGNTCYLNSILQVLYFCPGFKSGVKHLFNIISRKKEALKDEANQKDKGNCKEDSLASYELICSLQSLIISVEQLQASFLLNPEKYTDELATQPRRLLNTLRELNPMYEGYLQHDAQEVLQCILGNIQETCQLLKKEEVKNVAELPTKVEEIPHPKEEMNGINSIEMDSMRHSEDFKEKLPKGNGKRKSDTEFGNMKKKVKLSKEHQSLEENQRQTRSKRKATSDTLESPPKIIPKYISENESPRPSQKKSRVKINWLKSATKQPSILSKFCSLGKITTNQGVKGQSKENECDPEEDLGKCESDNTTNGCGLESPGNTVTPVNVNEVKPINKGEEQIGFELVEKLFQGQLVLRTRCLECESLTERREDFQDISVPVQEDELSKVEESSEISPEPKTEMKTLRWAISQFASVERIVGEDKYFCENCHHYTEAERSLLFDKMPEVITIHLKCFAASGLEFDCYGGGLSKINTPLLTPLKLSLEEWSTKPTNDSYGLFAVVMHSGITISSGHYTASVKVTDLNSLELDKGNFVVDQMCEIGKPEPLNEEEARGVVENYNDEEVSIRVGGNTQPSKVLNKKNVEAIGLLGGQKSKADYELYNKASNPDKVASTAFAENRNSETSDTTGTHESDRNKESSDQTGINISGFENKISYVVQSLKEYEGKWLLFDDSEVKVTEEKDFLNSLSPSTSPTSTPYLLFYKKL

On to `COc1ccccc1-c1cc(NCc2cccnc2)ncn1`, for which the Potency in experiment [1] is > 11.4 µM (inactive); in [3], 0.316 µM (active); in experiment [5], > 46 µM (inactive); in [6], > 46 µM (inactive); in experiment [8], 5.01 µM (active). The activity change, negative = inhibition is -6.59% (inactive) in experiment [2] and 4.96% (inactive) in [12]. For the same molecule, the activity, negative = inhibition in [4] is 0.807% (inactive). Besides, the outcome in experiment [7], in experiment [10] and in [11] was inactive. For the same molecule, the Potency result in experiment [9], in experiment [13] and in [14] was “inactive” each time. For the same molecule, the max response in experiment [12] (setting [18]) was 9.53%; in experiment [12] (setting [19]), 19.3%.
With `CN(C)c1ccc(-c2nc(N(C)Cc3ccco3)c3ccccc3n2)cc1`, the Potency is 6.72 µM (active) in experiment [1], 0.631 µM (active) in experiment [3], > 46 µM (inactive) in [5] and > 46 µM (inactive) in [6]. The activity change, negative = inhibition in experiment [2] is 25.1% (inactive); in experiment [16], 33.8% [at 2.29 µM] (inactive); in experiment [12], 10.8% (inactive). Further, the activity, negative = inhibition in experiment [4] was 26.1% (inactive). For the same molecule, the result in experiment [7], in experiment [10] and in [11] was inactive. Besides, the Potency entry in experiment [15], in [9], in experiment [13] and in [14] was “inactive” throughout. In addition, the max response came out at 0.88% in [12] (setting [18]) and 11.3% in experiment [12] (setting [19]).
With `O=C(Nc1cccc(F)c1)N1CCCC2(CCN(C(=O)c3ccncc3)CC2)C1`, the Potency in experiment [1] was > 11.4 µM (inactive); in experiment [3] it was 12.6 µM (active); in experiment [6], > 46 µM (inactive); in experiment [16], 0.0794 µM (active); in experiment [8], 6.31 µM (active). For the same molecule, the activity change, negative = inhibition in experiment [2] is -4.33% (inactive); in [17], -19.9% (inactive); in experiment [12], 6.14% (inactive). Also, the molecule was classed as inactive in experiment [7]. Further, the Potency result in experiment [15], in experiment [9] and in experiment [14] was “inactive” in each case. Besides, the results for the max response in experiment [12] (setting [18]) and in [12] (setting [19]) were 19.3% and 28.5%, respectively.
As to `O=C(c1cnccn1)N1CCC[C@@]2(CCN(Cc3cc(C(F)(F)F)cc(C(F)(F)F)c3)C2)C1`, the results for the Potency in [1] and in experiment [8] were > 11.4 µM (inactive) and 7.94 µM (active), respectively. Besides, the figures for the activity change, negative = inhibition in experiment [2], in [17] and in experiment [12] were -16.9% (inactive), 16.8% (inactive) and 4.01% (inactive), respectively. Also, the Potency entry in experiment [3], in [15], in experiment [9] and in [14] was “inactive” each time. Moreover, the activity, negative = inhibition in experiment [4] is 2.8% (inactive). Moreover, the call in experiment [7] was inactive. Further, the values for the max response in [12] (setting [18]) and in experiment [12] (setting [19]) were 14.7% and 20.7%, respectively.
Turning to `COc1ccccc1CN1CC[C@@]2(CCCN(C(=O)c3cccn3C)C2)C1`, the Potency in experiment [1] was > 11.4 µM (inactive); in [6], > 46 µM (inactive). In addition, the activity change, negative = inhibition in [2] was -17% (inactive); in experiment [17], -9.11% (inactive); in experiment [12] it was 3.67% (inactive). The Potency result in [3], in experiment [9] and in [14] was “inactive” in each case. In addition, the activity, negative = inhibition in experiment [4] is -10.5% (inactive). Also, the outcome in experiment [7] was inactive. The max response in experiment [12] (setting [18]) turned out to be 9.96%; in [12] (setting [19]) it was 13.2%.
